Only a selection was taken, and hits are over-represented in it overall.
aSyn tox rescue: qHTS of alpha-syn Inhibitors: NCGC Sytravon Library Screen | Potency, µM (titrated, usually from 46.1 µM), hits mostly activators | AID 1347070, 2019 | 0.02% of 94,000 active | S. cerevisiae alpha-synuclein toxicity rescue, BacTiter-Glo growth, 24 h; active = well fitted activation curve with a large enough effect
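Growth restoration measured by BacTiter-Glo luminescence after 24 hr at 30 deg C; alpha-synuclein yeast, raffinose-pregrown to mid-log, were added at OD600=0.02 in galactose medium onto pinned compounds.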
A number is an active result.

How did Cc1oc(-c2cccc(Cl)c2)nc1CSCC(=O)NCc1ccccc1Cl do in these assays?
aSyn tox rescue: 20µM

How did Cc1c(C(=O)N(C)c2cccc(C(F)(F)F)c2)sc2nc3n(c(=O)c12)CCCCC3 do in these assays?
aSyn tox rescue: inactive

How did Cc1ccc(CNC(=O)CSCc2nc(-c3ccc(Cl)cc3)oc2C)cc1 do in these assays?
aSyn tox rescue: inactive

Results for CCOc1ccc(CCNC(=O)c2cc3c(=O)oc4ccc(C)cc4c3s2)cc1OCC ?
aSyn tox rescue: inactive

What do the screens show for `CCOc1ccc(C2c3[nH]c4ccccc4c3CCN2C(=O)CSc2ccccc2)cc1` (centres undefined)?
aSyn tox rescue: inactive

What do the screens show for `O=C(CCC1CCCC1)N1CCc2c([nH]c3ccccc23)C1c1ccc(F)cc1` (centres undefined)?
aSyn tox rescue: inactive

Results for COc1ccc(-n2cc(C(=O)NCCc3cc(OC)ccc3OC)c3ccccc3c2=O)cc1 ?
aSyn tox rescue: inactive

Results for CN(C)CCNc1oc(-c2ccc(COc3ccc(Cl)cc3)o2)nc1C#N ?
aSyn tox rescue: inactive

Results for Cc1oc(-c2ccc(Cl)cc2)nc1CSCC(=O)NCc1ccccc1Cl ?
aSyn tox rescue: inactive

How did CCc1ccccc1NC(=O)N1CCc2c([nH]c3ccccc23)C1c1ccc(C)cc1 (centres undefined) do in these assays?
aSyn tox rescue: inactive

What do the screens show for `COc1cc(/C=C(\C#N)c2nc3ccccc3[nH]2)ccc1OCc1cccc(C(F)(F)F)c1`?
aSyn tox rescue: inactive

What do the screens show for `COc1cccc(CNS(=O)(=O)c2c(C)nc3scc(C)n3c2=O)c1`?
aSyn tox rescue: inactive

How did COc1ccc(NC(=O)C(=O)NCC(c2cccnc2)N2CCc3ccccc3C2)cc1 (centres undefined) do in these assays?
aSyn tox rescue: inactive

What do the screens show for `COc1ccc(-n2ccn(CC(=O)NCCc3ccccc3)c(=O)c2=O)cc1OC`?
aSyn tox rescue: inactive

How did CCC(NC(=O)Nc1cc(Cl)ccc1OC)c1c(-n2cccc2)sc2c1CCN(C)C2 (centres undefined) do in these assays?
aSyn tox rescue: inactive

What do the screens show for `CCc1ccc(NC(=O)CC2C(=O)N(c3cccc(C)c3)C(=O)N2Cc2ccco2)cc1` (centres undefined)?
aSyn tox rescue: inactive

What do the screens show for `Cc1ccc(C(=O)c2sc(Nc3ccc(F)cc3)nc2N)c(C)c1`?
aSyn tox rescue: inactive

What do the screens show for `CCOC(=O)c1ccc(NC(=O)c2c(NCc3cccs3)sc3c2CCCCC3)cc1`?
aSyn tox rescue: inactive

Results for O=C(Nc1nc2n(n1)C(c1ccccc1)C=C(c1ccccc1)N2)c1ccccc1 (centres undefined) ?
aSyn tox rescue: inactive

Results for COc1cc(OC)c(NC(=O)c2nn(C)c3c2COc2ccccc2-3)cc1Cl ?
aSyn tox rescue: inactive

Results for Cc1oc(-c2ccccc2Cl)nc1CS(=O)(=O)CC(=O)NCc1ccc(F)cc1 ?
aSyn tox rescue: inactive

Results for Cc1nc2scc(C)n2c(=O)c1S(=O)(=O)Nc1cccc(O)c1 ?
aSyn tox rescue: inactive

How did COCCn1c(C)cc(O)c(C(c2ccccc2)N2CCC(C)CC2)c1=O (centres undefined) do in these assays?
aSyn tox rescue: inactive

How did COc1ccc(Cl)cc1NC(=O)c1c(NCc2cccnc2)sc2c1CCC(C)C2 (centres undefined) do in these assays?
aSyn tox rescue: inactive

How did COc1ccc(CCNC(=O)c2ccc3c(c2)c(C)c(C)n3Cc2ccc(F)cc2)c(OC)c1OC do in these assays?
aSyn tox rescue: inactive

What do the screens show for `Cc1nc2scc(C)n2c(=O)c1S(=O)(=O)Nc1cccc(C(F)(F)F)c1`?
aSyn tox rescue: 11µM

Results for CC(CNC(=O)c1ccc(Cn2c(=O)c3cccn3c3cccnc32)cc1)c1ccccc1 (centres undefined) ?
aSyn tox rescue: inactive

How did Cc1ccc(C2c3[nH]c4ccccc4c3CCN2C(=O)CSc2ccccc2)cc1 (centres undefined) do in these assays?
aSyn tox rescue: 14µM

How did O=C(CSc1oc(-c2ccc(F)cc2)nc1S(=O)(=O)c1ccccc1)c1ccc(Cl)cc1 do in these assays?
aSyn tox rescue: inactive

What do the screens show for `Cc1ccc(N2C(=O)CS(=O)(=O)C23C(=O)N(Cc2ccccc2C)c2ccccc23)cc1Cl` (centres undefined)?
aSyn tox rescue: inactive

What do the screens show for `CCOc1ccc(NC(=O)c2nn(C)c3c2COc2ccccc2-3)cc1`?
aSyn tox rescue: inactive

How did CCOC(=O)c1c(C)[nH]c(C)c1S(=O)(=O)NCC(=O)Nc1cccc(SC)c1 do in these assays?
aSyn tox rescue: inactive

How did Cc1ccc(-c2nc(S(=O)(=O)c3ccc(C)cc3)c(SCC(=O)c3ccccc3)o2)cc1 do in these assays?
aSyn tox rescue: 18µM

How did CCOc1ccccc1CN1CCc2nc(N3CCN(c4ccccc4F)CC3)ncc2C1 do in these assays?
aSyn tox rescue: inactive

How did Cc1ccc(S(=O)(=O)c2nc(-c3ccc(F)cc3)oc2SCC(=O)c2ccccc2)cc1 do in these assays?
aSyn tox rescue: inactive

How did COc1ccc(N2CCN(c3ccc(-c4nc(-c5ccccc5)no4)cc3[N+](=O)[O-])CC2)cc1 do in these assays?
aSyn tox rescue: inactive

From PubChem
